Experimental data as given in the supplement of paper PMC12339681.
Counter-ions that a name gives are not always drawn.

test system: PBMC-derived induced microglia-like cells (piMGLC); test: synaptosome phagocytic index relative to DMSO control (fraction of DMSO); higher = more phagocytosis; details: concentration: 10 uM (2 uM for compounds listed in Table S2); pretreatment time: 24 h; assay time: 3 h
Protocol: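 PBMC-derived induced microglia-like cells (piMGLCs) in 96-well plates were pretreated for 24 h with CNS-penetrant library compounds (MedChemExpress HY-L028), mostly at 10 uM; Table S2 lists 9 compounds at 2 uM. pHrodo-Red-labelled human iPSC-neuron synaptosomes (3 ug/well) were then added for 3 h, and cells were fixed and imaged by confocal microscopy. Phagocytic index (synaptosome area / cell count, CellProfiler) is a mean over 3 replicate wells on different plates, normalized to the DMSO control. Compounds leaving <10% of DMSO cell count were marked toxic and given no value.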

| Compound | synaptosome phagocytic index |
| --- | --- |
| COc1cccc2c1C(=O)c1c(O)c3c(c(O)c1C2=O)C[C@@](O)(C(=O)CO)C[C@@H]3O[C@H]1C[C@H](N)[C@@H](O)[C@H](C)O1 [Epirubicin_(hydrochloride)] | 0.904 |
| O=C(c1cc(Cc2n[nH]c(=O)c3ccccc23)ccc1F)N1CCN(C(=O)C2CC2)CC1 [Olaparib] | 0.997 |
| O=c1[nH]c2cc(Cl)ccc2c(O)c1-c1cccc(Oc2ccccc2)c1 | 1.18 |
| Nc1ccn([C@@H]2CS[C@H](CO)O2)c(=O)n1 [Lamivudine] | 0.89 |
| Cn1cc(-c2c[nH]c3ncnc(N4CCOCC4)c23)cc1C#N | 1.32 |
| FC(F)(F)c1ccc(CNc2ccc(Cc3c[nH]c4ncc(Cl)cc34)cn2)cn1 [Pexidartinib] | 0.587 |
| CC#Cc1cncc(-c2ccc3c(c2)[C@@]2(N=C(C)C(N)=N2)[C@]2(CC[C@H](OC)CC2)C3)c1 [Lanabecestat] | 1.03 |
| NC(=O)N1c2ccccc2C=Cc2ccccc21 [Carbamazepine] | 0.865 |
| OC(CN1CCN(c2cccc(Cl)c2)CC1)C(c1ccccc1)c1ccccc1 (stereo not given) | 1.01 |
| CC1(C)S[C@@H]2[C@H](NC(=O)[C@H](NC(=O)N3CCN(S(C)(=O)=O)C3=O)c3ccccc3)C(=O)N2[C@H]1C(=O)O [Mezlocillin_(sodium)] | 0.977 |
| C[C@H]1[C@H](NC(=O)/C(=N\OC(C)(C)C(=O)O)c2csc(N)n2)C(=O)N1S(=O)(=O)O [Aztreonam] | 0.528 |
| CCc1cc(Nc2nc(-c3ccc(-n4cnc(C)c4)c(F)c3)cs2)c(C)cc1C | 0.666 |
| CN(C)c1ncc(/C=C/c2nc3ccc(OCCF)cc3o2)s1 | 0.356 |
| COc1cc(C(=O)NCc2ccc(OCCN(C)C)cc2)cc(OC)c1OC [Trimethobenzamide_hydrochloride] | 1.24 |
| CN1C(=O)[C@@H](NC(=O)c2n[nH]c(Cc3ccccc3)n2)COc2ccccc21 | 1.15 |
| CN1C(C(=O)Nc2ccccn2)=C(O)c2ccccc2S1(=O)=O [Piroxicam] | 0.661 |
| CC(C(=O)O)c1ccc(-c2ccccc2)c(F)c1 (stereo not given) [Flurbiprofen] | 0.64 |
| CC1CCN(CC[C@H]2CCCN2S(=O)(=O)c2cccc(O)c2)CC1 | 0.817 |
| C.CN(C)C(=O)c1cc2cnc(Nc3ccc(N4CCNCC4)cn3)nc2n1C1CCCC1 [Ribociclib_succinate_hydrate] | 0.195 |
| Oc1c(I)cc(Cl)c2cccnc12 [Clioquinol] | 0.393 |

| Compound | synaptosome phagocytic index |
| --- | --- |
| C[C@H](C(=O)O)c1cccc(C(=O)c2ccccc2)c1 [S-(+)-Ketoprofen] | 0.724 |
| CC(C)(S)[C@@H](N)C(=O)O [Penicillamine] | 0.328 |
| CC(=O)OCC[N+](C)(C)C [Acetylcholine_(chloride)] | 0.587 |
| C[C@H]1COc2c(N3CCN(C)CC3)c(F)cc3c(=O)c(C(=O)O)cn1c23 [Levofloxacin] | 1.16 |
| Nc1nc2ccc(OC(F)(F)F)cc2s1 [Riluzole] | 0.991 |
| CNCC[C@@H](Oc1ccccc1C)c1ccccc1 [Atomoxetine_(hydrochloride)] | 1.16 |
| Nc1cccc2c1CN(C1CCC(=O)NC1=O)C2=O (stereo not given) [Lenalidomide] | 1.11 |
| CS(=O)(=O)CCNCc1ccc(-c2ccc3ncnc(Nc4ccc(OCc5cccc(F)c5)c(Cl)c4)c3c2)o1 [Lapatinib] | 0.0755 |
| CN(C)CCc1c[nH]c2ccc(Cn3cncn3)cc12 [Rizatriptan_(benzoate)] | 1.11 |
| C[C@H](N=C(NC#N)Nc1cccc2ncccc12)c1ccccc1 | 0.994 |
| CC[C@@]12C=C(C(=O)O)n3c4c(c5ccccc53)CCN(CCC1)[C@H]42 [Apovincaminic_acid_(hydrochloride_salt)] | 0.745 |
| CN1CCN(C2=Nc3ccccc3Oc3ccc(Cl)cc32)CC1 [Loxapine] | 0.272 |
| COc1ccc(Cl)cc1C(=O)NCCc1ccc(S(=O)(=O)NC(=O)NC2CCCCC2)cc1 [Glibenclamide] | 0.608 |
| CC1=NN(c2ccccc2)C(=O)C1 [Edaravone] | 0.555 |
| CN(C)CCC=C1c2ccccc2CCc2ccccc21 [Amitriptyline_(hydrochloride)] | 0.997 |
| CC1(C)S[C@@H]2[C@H](NC(=O)[C@H](N)c3ccc(O)cc3)C(=O)N2[C@H]1C(=O)O [Amoxicillin_(sodium)] | 0.69 |
| CC(=O)[C@H]1CC[C@H]2[C@@H]3CC=C4C[C@@H](OS(=O)(=O)O)CC[C@]4(C)[C@H]3CC[C@]12C [Pregnenolone_monosulfate] | 0.895 |
| COc1cc2c(N3CCN(C(=O)Nc4ccc(OC(C)C)cc4)CC3)ncnc2cc1OCCCN1CCCCC1 [Tandutinib] | 0.936 |
| CC(C)Cc1ccc([C@@H](C)C(=O)O)cc1 [(R)-(-)-Ibuprofen] | 1.31 |
| CCCN[C@H]1CCc2nc(N)sc2C1 [Pramipexole_(dihydrochloride)] | 0.906 |
